Experimental findings from PubChem BioAssay (Tox21) are described below.

Where “and” joins values, the source holds several entries; their conditions need not be identical. Equal values may be shown once. Inconclusive results are not listed. Some compounds were tested as several samples or in several runs, with calls that do not always agree. Calls of active or inactive are those of the source. Unless noted, calls follow the shape of the dose curve; as a rule, active = well fitted curve in the direction sought with a large enough effect in the repeat runs; inconclusive = weak or mixed curves; inactive = no such curve, though single readings can be large; an effect the other way counts as inactive or inconclusive.

A short description of assay [1]: qHTS assay to identify aromatase inhibitors - cell viability counter screen (AID 743084).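 Also: cells stimulated with testosterone during compound exposure; nearly all actives have a fitted effect of over 55% in size.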 Also: potency is read from the fitted curve at half-maximal effect.
Assay [2] deals with Aryl hydrocarbon receptor (Homo sapiens) (UniProt P35869). Kind of assay: qHTS assay to identify small molecule that activate the aryl hydrocarbon receptor (AhR) signaling pathway (AID 743085). Also: nearly all actives have a fitted effect of over 15% in size. Also: potency is read from the fitted curve at half-maximal effect.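 As to activation: HG2L7.5c1 human HepG2 liver cells with stably integrated DRE-driven firefly reporter; series mostly up to about 70 µM.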 In outline: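 Steps: seed HepG2-AhR-luc cells; allow 5 h at 37C; pin-transfer test compound or vehicle; incubate 24 h at 37C; add viability dye (30 min, 37C) and read fluorescence; add luciferase substrate (30 min, RT) and read luminescence.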

Assay [3] can be described thus: qHTS assay to identify small molecule that activate the aryl hydrocarbon receptor (AhR) signaling pathway - cell viability counter screen (AID 743086). Also: nearly all actives have a fitted effect of over 45% in size. Also: potency is read from the fitted curve at half-maximal effect. The gist of the method: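 HepG2-AhR-luc (HG2L7.5c1) cells, 4000/well, treated 24 h at 37 C with compound; viability measured as CellTiter-Fluor fluorescence after 30 min in the same wells as the luciferase read.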

The nature of assay [4]: qHTS assay to identify small molecule phospholipidosis (PLD) inducers (AID 1259344; active = well fitted curve in the direction sought with a large enough effect; an effect the other way counts as inactive or inconclusive). In outline: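 HepG2 cells, 900/well, treated with compound plus LipidTOX Red for 24 h at 37 C; amiodarone positive and DMSO negative controls. Fixed with paraformaldehyde/Hoechst, then high-content imaging scored LipidTOX pit count and integrated intensity per well and per cell.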
For orientation: qHTS replaces the single test concentration by a dilution series.

Assay [5] concerns the target Nuclear receptor subfamily 1 group I member 2 (Rattus norvegicus) (UniProt Q9R1A7). Kind of assay: Rat pregnane X receptor (rPXR) activation by small molecules, qHTS assay (AID 1346983). Also: nearly all actives have a fitted effect of over 20% in size. The note with it: rPXR luciferase reporter cells, One-Glo luminescence, 24 h; max activation: stronger effect = higher value. In outline: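 Cell-based rPXR activation assay: rPXR cells, 2,000 per well, rested 5hr at 37 C, then exposed to compounds in DMSO for 24 hr at 37 C. Luciferase activity read by One-Glo luminescence after 30 min at room temperature.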

For assay [6], the target named is Nuclear receptor subfamily 1 group I member 2 (Homo sapiens) (UniProt O75469). As to the kind of experiment: Human pregnane X receptor (PXR) activation by small molecules, qHTS assay (AID 1346985). Also: nearly all actives have a fitted effect of over 40% in size. Also: potency is read from the fitted curve at half-maximal effect. In outline: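 DPX-2 cells (HepG2 co-transfected with a PXR response element and a CYP3A4-promoter luciferase construct) were seeded at 2,000 per well, rested 5 hr at 37C, then exposed to DMSO-dissolved compounds for 24 hr. Activation was read as luciferase luminescence.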

Assay [7] deals with Peroxisome proliferator-activated receptor gamma (Homo sapiens) (UniProt P37231). As to the kind of experiment: qHTS assay to identify small molecule agonists of the peroxisome proliferator-activated receptor gamma (PPARg) signaling pathway (AID 743094; active = well fitted activation curve with a large enough effect in the signal ratio in the repeat runs, not every such curve was filed as active; the % refers to the signal ratio). The gist of the method: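 GeneBLAzer PPARg UAS-bla HEK293H cells carrying a stably integrated beta-lactamase reporter were pre-incubated 5 h at 37C, then exposed to compounds in DMSO for 17 h at 37C; LiveBLAzer B/G FRET substrate was added for 1 h at room temperature and fluorescence read.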

In assay [8] the target is Nuclear receptor subfamily 1 group I member 2 (Homo sapiens) (UniProt O75469). Kind of assay: CYP3A4 induction through human pregnane X receptor (PXR) by small molecules, qHTS assay (AID 1346984). Also: nearly all actives have a fitted effect of over 40% in size. The gist of the method: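 DPX-2 cells (HepG2 co-transfected with PXR and CYP3A4 promoter-luciferase) treated with compounds 24 h at 37C; luciferin-IPA CYP3A4 substrate 3uM final added for 3 h, then One-Glo; luminescence read. qHTS format.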
% is scaled to controls: 0 for no effect and ±100 for the full control effect.

Chain of Aryl hydrocarbon receptor (Homo sapiens) (P35869 whole entry, looked up): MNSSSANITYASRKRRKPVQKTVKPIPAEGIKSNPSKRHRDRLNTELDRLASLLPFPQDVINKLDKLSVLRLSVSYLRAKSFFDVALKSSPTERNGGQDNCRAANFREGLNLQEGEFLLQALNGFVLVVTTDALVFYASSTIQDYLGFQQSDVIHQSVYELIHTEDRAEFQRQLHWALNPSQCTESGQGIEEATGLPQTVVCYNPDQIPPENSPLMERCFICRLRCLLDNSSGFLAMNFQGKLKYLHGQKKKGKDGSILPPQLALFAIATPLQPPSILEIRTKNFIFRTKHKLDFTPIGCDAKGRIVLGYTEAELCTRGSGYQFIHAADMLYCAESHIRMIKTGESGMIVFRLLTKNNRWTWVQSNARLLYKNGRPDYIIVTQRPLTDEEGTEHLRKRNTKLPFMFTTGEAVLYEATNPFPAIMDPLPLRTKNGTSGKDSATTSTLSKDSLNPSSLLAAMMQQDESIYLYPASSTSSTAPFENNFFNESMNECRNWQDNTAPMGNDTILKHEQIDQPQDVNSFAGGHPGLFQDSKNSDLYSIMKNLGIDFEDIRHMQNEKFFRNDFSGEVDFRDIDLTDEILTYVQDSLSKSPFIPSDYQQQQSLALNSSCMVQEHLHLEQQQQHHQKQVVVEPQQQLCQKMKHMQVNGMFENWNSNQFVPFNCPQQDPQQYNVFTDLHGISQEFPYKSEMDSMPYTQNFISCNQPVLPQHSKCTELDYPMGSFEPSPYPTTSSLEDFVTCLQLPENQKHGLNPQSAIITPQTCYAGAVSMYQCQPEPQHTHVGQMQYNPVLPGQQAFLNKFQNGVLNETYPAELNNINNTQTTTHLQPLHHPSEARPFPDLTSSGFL
Chain of Nuclear receptor subfamily 1 group I member 2 (Rattus norvegicus) (Q9R1A7 whole entry, looked up): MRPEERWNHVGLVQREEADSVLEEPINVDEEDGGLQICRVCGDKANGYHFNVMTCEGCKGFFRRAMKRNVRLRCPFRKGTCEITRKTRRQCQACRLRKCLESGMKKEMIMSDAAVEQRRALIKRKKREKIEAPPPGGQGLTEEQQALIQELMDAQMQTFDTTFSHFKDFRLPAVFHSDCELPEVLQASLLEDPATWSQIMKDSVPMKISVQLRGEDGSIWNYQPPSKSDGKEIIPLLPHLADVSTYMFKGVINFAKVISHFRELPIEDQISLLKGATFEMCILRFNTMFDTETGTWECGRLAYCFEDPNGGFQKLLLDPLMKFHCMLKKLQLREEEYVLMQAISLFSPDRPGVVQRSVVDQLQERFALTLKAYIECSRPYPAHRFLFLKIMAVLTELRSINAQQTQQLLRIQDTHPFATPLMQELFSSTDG
Chain of Peroxisome proliferator-activated receptor gamma (Homo sapiens) (P37231 whole entry, looked up): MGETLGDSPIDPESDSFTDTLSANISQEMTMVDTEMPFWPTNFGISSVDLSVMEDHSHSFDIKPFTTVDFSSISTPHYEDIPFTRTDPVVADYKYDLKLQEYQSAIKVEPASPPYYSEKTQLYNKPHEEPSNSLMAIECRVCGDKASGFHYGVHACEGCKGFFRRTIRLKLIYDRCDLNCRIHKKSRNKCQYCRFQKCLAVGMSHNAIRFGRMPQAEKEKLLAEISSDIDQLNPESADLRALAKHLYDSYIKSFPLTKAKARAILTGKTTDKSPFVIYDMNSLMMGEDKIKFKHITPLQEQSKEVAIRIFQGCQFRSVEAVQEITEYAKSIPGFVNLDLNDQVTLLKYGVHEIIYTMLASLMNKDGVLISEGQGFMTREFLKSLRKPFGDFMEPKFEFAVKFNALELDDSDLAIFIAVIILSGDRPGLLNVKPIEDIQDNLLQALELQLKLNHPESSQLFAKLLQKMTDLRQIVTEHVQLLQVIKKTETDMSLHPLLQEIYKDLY

In the case of `CN(C)C=Nc1c(I)cc(I)c(CCC(=O)O)c1I`, the Potency entry in assay [1], in assay [2], in assay [3] and in assay [4] was “inactive” in each case. In addition, the max activation in assay [5] is -2.71% (inactive). The Potency in assay [6] is 14.1 µM (active).
On to `CC[C@H](C)[C@@H]1NC(=O)[C@H](Cc2ccc(O)cc2)NC(=O)[C@@H](N)CSSC[C@@H](C(=O)N2CCC[C@H]2C(=O)N[C@@H](CC(C)C)C(=O)NCC(N)=O)NC(=O)[C@H](CC(N)=O)NC(=O)[C@H](CCC(N)=O)NC1=O`, for which the Potency result in assay [1], in assay [2], in assay [3], in assay [7], in assay [4] and in assay [6] was “inactive” in each case. Further, the max activation in assay [5] was 0.0402% (inactive).
For `Nc1nc2c(c(=O)[nH]1)N(C=O)C(CNc1ccc(C(=O)N[C@@H](CCC(=O)O)C(=O)O)cc1)CN2` (stereo not given in full), the Potency entry in assay [1], in assay [2], in assay [3], in assay [7], in assay [4] and in assay [6] was “inactive” each time. Moreover, in assay [5], the max activation is 3.43% (inactive).
In the case of `CC(C)CCCC(C)NC(C)C` (stereo not given), the Potency entry in assay [1], in assay [2], in assay [3], in assay [7], in assay [4] and in assay [6] was “inactive” throughout. For the same molecule, the max activation in assay [5] is -0.288% (inactive).
For the molecule `CCCCCCCCCCCCCCCCCCCCCCO`, the Potency entry in assay [1], in assay [2], in assay [3], in assay [7], in assay [4] and in assay [6] was “inactive” each time. For the same molecule, the max activation in assay [5] was -1.89% (inactive).
`CC(=O)Nc1c(I)c(C(=O)O)c(I)c(N(C)C(C)=O)c1I`: the Potency result in assay [1], in assay [2], in assay [3], in assay [7], in assay [4] and in assay [6] was “inactive” throughout. For the same molecule, the max activation in assay [5] is -0.923% (inactive).
For the molecule `CC(C)(CO)[C@@H](O)C(=O)NCCC(=O)NCCSSCCNC(=O)CCNC(=O)[C@H](O)C(C)(C)CO`, the Potency entry in assay [1], in assay [2], in assay [3], in assay [7], in assay [4] and in assay [6] was “inactive” throughout. Further, the max activation in assay [5] is -1.96% (inactive).
On to `CN[C@@H]1[C@@H](O)[C@@H](O[C@@H]2[C@@H](O)[C@H](O[C@H]3O[C@H](CN)[C@@H](O)[C@H](O)[C@H]3O)[C@@H](N)C[C@H]2NC(=O)C(O)CN)OC[C@]1(C)O` (stereo not given in full), for which the Potency entry in assay [1], in assay [2], in assay [3], in assay [4] and in assay [6] was “inactive” each time. Moreover, the max activation in assay [5] was -5.41% (inactive).
Regarding `NC(=O)c1ccc[n+]([C@@H]2O[C@H](COP(=O)([O-])OP(=O)(O)OC[C@H]3O[C@@H](n4cnc5c(N)ncnc54)[C@H](O)[C@@H]3O)[C@@H](O)[C@H]2O)c1`, the Potency entry in assay [1], in assay [2], in assay [3], in assay [7], in assay [4] and in assay [6] was “inactive” throughout. For the same molecule, in assay [5], the max activation was -1.3% (inactive).
Turning to `CCSc1ccc2c(c1)N(CCCN1CCN(C)CC1)c1ccccc1S2`, the Potency entry in assay [1], in assay [2], in assay [3], in assay [7], in assay [4] and in assay [6] was “inactive” throughout. For the same molecule, the max activation in assay [5] is -0.528% (inactive).
Consider `CC[C@@H]1/C=C(\C)C[C@H](C)C[C@H](OC)[C@H]2O[C@@](O)(C(=O)C(=O)N3CCCC[C@H]3C(=O)O[C@H](/C(C)=C/[C@@H]3CC[C@@H](Cl)[C@H](OC)C3)[C@H](C)[C@@H](O)CC1=O)[C@H](C)C[C@@H]2OC`, for which the Potency result in assay [1], in assay [2], in assay [3], in assay [7], in assay [4] and in assay [6] was “inactive” in each case. The max activation in assay [5] was -6.11% (inactive).
As to `CC1CC(OC(=O)C(O)c2ccccc2)CC(C)(C)C1` (stereo not given), the Potency entry in assay [3], in assay [7], in assay [4] and in assay [8] was “inactive” throughout. Also, the max activation in assay [5] is -1.68% (inactive).
As for `Cc1cc(O)c2c(c1)O[C@@]1(C)CC[C@H]3C(C)(C)CCCC34CO[C@@H]2[C@H]41` (stereo not given in full), the Potency in assay [1] is 29.8 µM (active); in assay [6], 2.82 µM (active). Also, the Potency result in assay [2], in assay [3], in assay [4] and in assay [8] was “inactive” in each case.
As to `CO[C@@H]1[C@@H](O[C@@H]2O[C@H](C)[C@@H](O[C@H]3C[C@@](C)(O)[C@@H](O)[C@H](C)O3)[C@H](N(C)C)[C@H]2O)[C@@H](CC=O)C[C@@H](C)[C@@H](O[C@@H]2CC[C@H](N(C)C)[C@@H](C)O2)/C=C/C=C/C[C@@H](C)OC(=O)C[C@H]1O`, the Potency result in assay [1], in assay [3], in assay [7] and in assay [4] was “inactive” throughout. Besides, the max activation in assay [5] was -4.61% (inactive).
For `c1ccc2cc(C3=NCCN3)ccc2c1`, the Potency entry in assay [1], in assay [3], in assay [4] and in assay [6] was “inactive” throughout. Moreover, the max activation in assay [5] was -0.34% (inactive).
For the molecule `CC(Oc1ccccc1)C(=O)N[C@@H]1C(=O)N2[C@@H]1SC(C)(C)[C@@H]2C(=O)O` (stereo not given in full), the Potency result in assay [1], in assay [2], in assay [3], in assay [7], in assay [4] and in assay [6] was “inactive” each time. Further, the max activation in assay [5] was -1.33% (inactive).
On to `O=C1C(=O)c2ncccc2-c2cccnc21`, for which the Potency entry in assay [1], in assay [7] and in assay [4] was “inactive” each time. For the same molecule, the Potency in assay [2] was 6.68 µM (active). Moreover, in assay [5], the max activation is -3.81% (inactive).
As for `COC(=O)[C@H]1[C@H]2C[C@@H]3c4[nH]c5cc(OC)ccc5c4CCN3C[C@H]2C[C@@H](OC(=O)/C=C/c2cc(OC)c(OC)c(OC)c2)[C@@H]1OC`, the Potency entry in assay [1], in assay [3], in assay [7], in assay [4] and in assay [6] was “inactive” throughout. Besides, the max activation in assay [5] was -2.27% (inactive).
With `CC(=O)[C@]1(O)Cc2c(O)c3c(c(O)c2[C@@H](O[C@H]2C[C@H](N)[C@H](O)[C@H](C)O2)C1)C(=O)c1c(O)cccc1C3=O`, the Potency in assay [1] was 26.6 µM (active); in assay [3] it was 4.73 µM (active) and 13.3 µM (active); in assay [6], 14.1 µM (active) and inactive. The Potency result in assay [2] and in assay [8] was “inactive” in each case. For the same molecule, the PLD induction in assay [4] is -0.0504% [at 7.66 µM] (inactive).
